The test system of this experiment is Trichoderma virens ATCC 9645. Put plainly: growth yield (OD600) relative to untreated control; higher = less growth inhibition. Particulars: compound concentration: 100 uM. In outline:
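Library compounds (100 μM final), with or without a co-applied biocide (200 ng ml^−1), were added to 100 μl aliquots of Trichoderma virens ATCC 9645 spores at 15,000 spores ml^−1 in potato dextrose broth. Cultures were grown at 30 °C in 96-well plates, and OD600 was measured at 40 h and 72 h. Each growth value is a mean of duplicate screens, expressed relative to the control with neither agent.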

Where a name gives a salt, the structure may show the parent alone. ± gives the standard error. Screen size: about 1,300 compounds; about 75 (6%) showed an effect of 50% or more. Shown is part of a subset that was picked to be rich in strong results.

In the case of `CC[C@H]1OC(=O)[C@H](C)[C@@H](O[C@H]2C[C@@](C)(OC)[C@@H](O)[C@H](C)O2)[C@H](C)[C@@H](O[C@@H]2O[C@H](C)C[C@H](N(C)C)[C@H]2O)[C@](C)(O)C[C@@H](C)/C(=N\OCOCCOC)[C@H](C)[C@@H](O)[C@]1(C)O` [Roxithromycin], the growth yield came out at 97.85 ± 0.64% (40 h) and 96.7 ± 1.5% (72 h).

Take `CCCCCOC(=O)Nc1nc(=O)n([C@@H]2O[C@H](C)[C@@H](O)[C@H]2O)cc1F` [Capecitabine]: the growth yield was 105.2 ± 0.64% (40 h) and 103.2 ± 0.84% (72 h).

As for `CCCCOc1ccc(CC(=O)NO)cc1` [Bufexamac], the growth yield stood at 94.2 ± 1.1% (40 h) and 88.1 ± 2.9% (72 h).

For `O=c1[nH]c(=O)n([C@H]2C[C@H](O)[C@@H](CO)O2)cc1C(F)(F)F` [Trifluridine], the growth yield is, setting by setting: (40 h) 109.9 ± 0.95%; (72 h) 106 ± 1.1%.

Take `O=C1c2cccc(O)c2C(=O)c2c(O)cccc21` [1,8-Dihydroxyanthraquinone]: the growth yield (40 h) is 85.8 ± 11% and the growth yield (72 h) is 87.2 ± 8.7%.

In turn, `O=C(O)[C@H]1/C(=C/CO)O[C@@H]2CC(=O)N21` [Clavulanate potassium salt] displayed a growth yield (40 h) of 95.5 ± 2.4% and a growth yield (72 h) of 87.9 ± 3.4%.

In turn, `Nc1ccccc1S(N)(=O)=O` [2-Aminobenzenesulfonamide] came in with a growth yield (40 h) of 93.7 ± 1.6% and a growth yield (72 h) of 94.39 ± 0.63%.

As to `CCCCOc1ccc(OCCCN2CCOCC2)cc1` [Pramoxine hydrochloride], the growth yield runs as follows: (40 h) 89.6 ± 1.9%; (72 h) 90.5 ± 2.2%.

As for `CCCCNc1c(C(=O)OCC)c(C)nc2c1cnn2CC` [Tracazolate hydrochloride], the growth yield runs as follows: (40 h) 38.1 ± 16%; (72 h) 60.5 ± 13%.

Regarding `CC(=O)CC(c1ccccc1)c1c(O)c2ccccc2oc1=O` (centres undefined) [Warfarin], the growth yield worked out at 90.9 ± 3.5% (40 h) and 89.1 ± 4% (72 h).

As for `O=P(O)(O)C(O)(Cn1ccnc1)P(=O)(O)O` [Zoledronic acid hydrate], the growth yield by setting is: (40 h) 108 ± 4.5%; (72 h) 109 ± 1.6%.

Regarding `COc1ccc(-c2ccc3cc(C(=O)O)ccc3c2)cc1C12CC3CC(CC(C3)C1)C2` [Adapalene], the growth yield by setting is: (40 h) 107 ± 1.9%; (72 h) 106.6 ± 0.84%.

For `CC(C)(C(=O)c1cccnc1)c1cccnc1` [Metyrapone], the growth yield (40 h) worked out at 91 ± 3% and the growth yield (72 h) is 88.4 ± 2.6%.

For `CC(=O)OCC(=O)[C@@]1(O)[C@H](C)C[C@H]2[C@@H]3CCC4=CC(=O)C=C[C@]4(C)[C@@]3(F)[C@@H](O)C[C@@]21C` [Dexamethasone acetate], the growth yield by setting is: (40 h) 102 ± 4%; (72 h) 103 ± 3.7%.

Regarding `COc1ccc(C(=O)NCc2ccc(OCCN(C)C)cc2)cc1OC` [Itopride], the growth yield amounted to 105 ± 5.7% (40 h) and 105 ± 3.7% (72 h).

`CCN(CC)CCOc1ccc(C(=C(Cl)c2ccccc2)c2ccccc2)cc1` [Clomiphene citrate (Z,E)]: the growth yield reads like this: (40 h) 1.75 ± 1.1%; (72 h) 2.2 ± 0.1%.

In the case of `CCOC(=O)O[C@]1(C(=O)OCCl)CC[C@H]2[C@@H]3CCC4=CC(=O)C=C[C@]4(C)[C@H]3[C@@H](O)C[C@@]21C` [Loteprednol etabonate], the growth yield reads like this: (40 h) 97.7 ± 3.6%; (72 h) 97.4 ± 3.5%.

`COC(=O)C1=C(C)NC(C)=C(C(=O)OCCN(C)Cc2ccccc2)C1c1cccc([N+](=O)[O-])c1` (centres undefined) [Nicardipine hydrochloride] showed a growth yield (40 h) of 89.4 ± 5.2% and a growth yield (72 h) of 114 ± 7.8%.

As for `CN(C)[C@@H]1C(O)=C(C(N)=O)C(=O)[C@@]2(O)C(O)=C3C(=O)c4c(O)ccc(Cl)c4[C@@](C)(O)[C@H]3C[C@@H]12` [Chlortetracycline hydrochloride], the growth yield stood at 90.54 ± 0.32% (40 h) and 90.93 ± 0.32% (72 h).

For the compound `N=C(N=C(N)N)N1CCOCC1` [Moroxidine hydrochloride], the growth yield came out at 106 ± 4.3% (40 h) and 104 ± 1.9% (72 h).

`CCOC(=O)O[C@]1(C(=O)COC(=O)CC)CC[C@H]2[C@@H]3CCC4=CC(=O)C=C[C@]4(C)[C@H]3[C@@H](O)C[C@@]21C` [Prednicarbate]: the growth yield is 118 ± 3% (40 h) and 114 ± 2.8% (72 h).

As for `N=C(N)NCc1cccc(I)c1` [Iobenguane sulfate], the growth yield is 105 ± 1.9% (40 h) and 106 ± 1.1% (72 h).

As for `CCCCOc1ccc(C(=O)CCN2CCCCC2)cc1` [Dyclonine hydrochloride], the growth yield (40 h) was 93.6 ± 3% and the growth yield (72 h) stood at 98.7 ± 1.6%.

As to `CC(=O)Nc1c(I)c(C(=O)N[C@H]2C(O)O[C@H](CO)[C@@H](O)[C@@H]2O)c(I)c(N(C)C(C)=O)c1I` (some centres undefined) [Metrizamide], the growth yield turned out to be 102 ± 13% (40 h) and 105 ± 12% (72 h).

In turn, `Clc1ccc(COC(Cn2ccnc2)c2ccc(Cl)cc2Cl)cc1` (stereo not drawn) [Econazole nitrate] registered a growth yield (40 h) of 2.22 ± 0.64% and a growth yield (72 h) of 1.78 ± 0.52%.

Consider `CN(C)CCN(Cc1ccc(Cl)cc1)c1ccccn1` [Chloropyramine hydrochloride], for which the growth yield (40 h) was 98.8 ± 1.9% and the growth yield (72 h) was 96.2 ± 2.6%.

For the compound `COc1ccc2[nH]c([S+]([O-])Cc3ncc(C)c(OC)c3C)nc2n1` (stereo not drawn) [Tenatoprazole], the growth yield amounted to 98.8 ± 4.8% (40 h) and 102 ± 1.6% (72 h).

For `COc1ccc(C(Cl)=C(c2ccc(OC)cc2)c2ccc(OC)cc2)cc1` [Chlorotrianisene], the growth yield by setting is: (40 h) 101 ± 2.7%; (72 h) 96.7 ± 1.5%.

`CC(=O)NCCCS(=O)(=O)O` [Acamprosate calcium]: the growth yield was found to be 98.32 ± 0.48% (40 h) and 95.9 ± 1.7% (72 h).

With `O=C1c2c(O)ccc(O)c2C(=O)c2c(NCCNCCO)ccc(NCCNCCO)c21` [Mitoxantrone dihydrochloride], the growth yield reads like this: (40 h) 2.86 ± 2.9%; (72 h) 0.21 ± 0.21%.

For the compound `COc1cc(C(=O)NCc2ccc(OCCN(C)C)cc2)cc(OC)c1OC` [Trimethobenzamide hydrochloride], the growth yield stood at 103 ± 2.4% (40 h) and 97.75 ± 0.21% (72 h).

Take `C[C@]1(Cn2ccnn2)[C@H](C(=O)O)N2C(=O)C[C@H]2S1(=O)=O` [Tazobactam]: the growth yield is, setting by setting: (40 h) 98.96 ± 0.79%; (72 h) 96.8 ± 1.4%.

For the origin of these results see the supplement of paper PMC8007513.
